A short description of test [1]: E. coli DRC41 culture turbidity changes, primary screen, E. coli filamentation inducer project, strain DRC41, OD650, 48 h (AID 1152).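 Note: E. coli MC1000 strain DRC41 lacking acrAB efflux pump and sulA.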 To be noted: E. coli DRC41 (acrAB sulA), higher = more signal, called active from +8 up or from −8 down.
The nature of test [2]: small-molecule binders of probe aLefty1, primary screen, biochemical, small-molecule microarray, 635/667 nm fluorescence (AID 1153).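 Note: score merges spot fluorescence with signal-to-noise ratio from the scanned slide images.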 Conditions: higher = more signal.
Test [3] is described as follows: PSAC antagonists in infected red cells, primary screen, cell-based, P. falciparum Indochina, OD700, 1 h (AID 1154). To be noted: P. falciparum Indochina infected RBC osmotic lysis, higher = more signal, called active from +8 up or from −8 down.
Test [4] in a line: PSAC antagonists in infected red cells, primary screen, cell-based, P. falciparum Indochina, OD700, 2 h (AID 1155).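 Note: lysis reports solute entry through the parasite surface anion channel PSAC; channel blockers reduce lysis of infected cells.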 Conditions: P. falciparum Indochina infected erythrocytes, osmotic lysis OD700; higher = more signal, called active from +8 up or from −8 down.
A short description of test [5]: osmotic lysis modulators in infected erythrocytes, primary screen, PSAC antagonist project, cell-based, P. falciparum Indochina, OD700, 3 h (AID 1156). To be noted: higher = more signal, called active from +8 up or from −8 down.
Test [6] can be described thus: PSAC antagonists in infected red cells, primary screen, cell-based, P. falciparum Indochina, OD700, 18 h (AID 1157). To be noted: P. falciparum Indochina infected erythrocytes, osmotic lysis OD700, 18 h; higher = more signal, called active from +8 up or from −8 down.
Test [7] in a line: modulators of S6 phosphorylation in cells, primary screen, cell-based, A549, cytoblot, luminescence, serum-stimulated (AID 1158).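 Note: serum-stimulated A549 lung adenocarcinoma cells; signal is phosphorylated S6 detected by cytoblot immunostaining with HRP secondary.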 To be noted: A549 phospho-S6 cytoblot, 5 h, higher = more signal.
Test [8] addresses NADPH oxidase 2 (Homo sapiens) (UniProt P04839). Kind of test: NOX2-dependent H2O2 signal modulators, primary screen, NOX inhibitor project, cell-based, HEK293-NOX2, PMA-stimulated, Amplex Red fluorescence (AID 1159). Note: test concentration not given here. To be noted: 45 min, higher = more signal, called active from +8 up or from −8 down.
The target of test [9] is NADPH oxidase 4 (Homo sapiens) (UniProt Q9NPH5). Kind of test: NOX4-dependent H2O2 signal modulators, primary screen, NOX inhibitor project, cell-based, HEK293-NOX4, tetracycline-induced, Amplex Red fluorescence (AID 1160). Conditions: 45 min, higher = more signal, called active from +8 up or from −8 down.
The target in test [10] is NADPH oxidase 5 (Homo sapiens) (UniProt Q96PH1). Kind of test: NOX5-dependent H2O2 signal modulators, primary screen, NOX inhibitor project, cell-based, HEK293-NOX5, Amplex Red fluorescence (AID 1161). Conditions: HEK293-NOX5, ionomycin, 45 min, higher = more signal.
Test [11] can be described thus: A549 cell viability effects, profiling panel, calcein-AM fluorescence, 48 h, basal (AID 1162). Note: test concentration not given here. To be noted: higher = more signal.
Test [12] can be described thus: adipocyte viability effects, profiling panel, cell-based, 3T3-L1 adipocytes, calcein-AM fluorescence, 48 h, basal (AID 1163). Note: test concentration not given here. To be noted: 3T3-L1 adipocytes viability, higher = more signal.
Test [13] in a line: HepG2 cell viability effects, profiling panel, calcein-AM fluorescence, 48 h, basal (AID 1164). Note: test concentration not given here. To be noted: higher = more signal.
A short description of test [14]: MM1S cell viability effects, profiling panel, calcein-AM fluorescence, 48 h, basal (AID 1165).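 Note: viability of MM1S multiple myeloma cells under basal unstimulated conditions; test concentration not given here.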 To be noted: higher = more signal.
Test [15] in a line: basal RPMI8226 viability, no added stimulus, profiling panel, cell-based, calcein-AM fluorescence, 48 h, PK04 Diversity Set (AID 1166).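 Note: cells grown under basal conditions without added stimulus; test concentration not given here.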 Conditions: RPMI8226 myeloma viability, higher = more signal.
Test [16] can be described thus: basal HepG2 mitochondrial membrane potential changes, profiling panel, cell-based, JC-1 fluorescence, 24 h, 100 nL compound (AID 1167). Note: test concentration not given here. Conditions: higher = more signal.
Test [17] is described as follows: basal 3T3-L1 adipocyte mitochondrial potential changes, profiling panel, cell-based, JC-1 fluorescence, 3T3-L1 adipocytes, 24 h, 100 nL compound (AID 1168). Note: test concentration not given here. Conditions: JC-1 mitochondrial fluorescence, higher = more signal, called active from +8 up or from −8 down.
Test [18] is described as follows: basal RPMI8226 mitochondrial membrane potential changes, profiling panel, cell-based, JC-1 fluorescence, 24 h, 100 nL compound (AID 1169). Note: test concentration not given here. Conditions: RPMI8226 myeloma, JC-1 mitochondrial potential fluorescence, higher = more signal.
Test [19] can be described thus: basal MM1S mitochondrial membrane potential changes, profiling panel, cell-based, JC-1 fluorescence, 24 h, 100 nL compound (AID 1170). Note: test concentration not given here. Conditions: higher = more signal.
Test [20] can be described thus: A549 lung cancer cell viability effects, profiling panel, resazurin fluorescence, 24 h, PK04 Diversity Set (AID 1171). Note: test concentration not given here. Conditions: higher = more signal, called active from +8 up or from −8 down.

Consider eight compounds from PubChem BioAssay.

SMILES strings stand for the structures. Activity calls are given as the source filed them.

Sequence of NADPH oxidase 5 (Homo sapiens) (Q96PH1 whole entry, looked up): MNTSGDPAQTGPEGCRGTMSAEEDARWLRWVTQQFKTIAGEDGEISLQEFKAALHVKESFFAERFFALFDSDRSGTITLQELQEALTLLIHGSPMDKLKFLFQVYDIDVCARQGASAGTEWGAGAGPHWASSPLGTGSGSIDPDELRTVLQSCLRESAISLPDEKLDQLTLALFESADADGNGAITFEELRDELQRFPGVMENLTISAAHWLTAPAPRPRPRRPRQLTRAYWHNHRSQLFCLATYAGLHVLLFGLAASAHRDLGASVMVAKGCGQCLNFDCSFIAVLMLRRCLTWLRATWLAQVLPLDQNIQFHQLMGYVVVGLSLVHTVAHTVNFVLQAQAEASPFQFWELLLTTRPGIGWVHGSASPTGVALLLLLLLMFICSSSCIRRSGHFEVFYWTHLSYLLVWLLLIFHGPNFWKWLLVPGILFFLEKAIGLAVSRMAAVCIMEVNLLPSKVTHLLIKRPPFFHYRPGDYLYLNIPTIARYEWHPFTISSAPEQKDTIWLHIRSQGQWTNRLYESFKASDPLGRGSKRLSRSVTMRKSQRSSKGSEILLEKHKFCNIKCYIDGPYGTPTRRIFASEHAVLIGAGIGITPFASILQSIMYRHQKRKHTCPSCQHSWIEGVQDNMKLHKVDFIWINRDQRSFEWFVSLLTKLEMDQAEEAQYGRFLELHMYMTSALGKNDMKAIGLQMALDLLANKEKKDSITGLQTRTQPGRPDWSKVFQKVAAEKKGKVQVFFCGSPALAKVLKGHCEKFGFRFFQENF
Sequence of NADPH oxidase 4 (Homo sapiens) (Q9NPH5 whole entry, looked up): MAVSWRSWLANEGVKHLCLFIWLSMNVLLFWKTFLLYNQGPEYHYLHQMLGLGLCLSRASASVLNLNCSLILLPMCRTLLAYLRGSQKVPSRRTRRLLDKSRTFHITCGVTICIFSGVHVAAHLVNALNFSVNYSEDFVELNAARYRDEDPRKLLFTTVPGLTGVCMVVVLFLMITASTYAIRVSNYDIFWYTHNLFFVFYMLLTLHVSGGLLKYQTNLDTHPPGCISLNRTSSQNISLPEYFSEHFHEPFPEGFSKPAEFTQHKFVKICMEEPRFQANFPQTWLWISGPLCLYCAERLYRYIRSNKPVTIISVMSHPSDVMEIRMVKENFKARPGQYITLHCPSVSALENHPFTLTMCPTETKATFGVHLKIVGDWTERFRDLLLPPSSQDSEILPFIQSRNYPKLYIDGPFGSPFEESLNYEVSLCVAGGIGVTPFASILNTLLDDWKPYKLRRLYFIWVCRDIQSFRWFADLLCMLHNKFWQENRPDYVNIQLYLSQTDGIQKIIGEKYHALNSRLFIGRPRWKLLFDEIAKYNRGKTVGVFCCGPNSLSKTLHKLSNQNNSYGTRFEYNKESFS
Sequence of NADPH oxidase 2 (Homo sapiens) (P04839 whole entry, looked up): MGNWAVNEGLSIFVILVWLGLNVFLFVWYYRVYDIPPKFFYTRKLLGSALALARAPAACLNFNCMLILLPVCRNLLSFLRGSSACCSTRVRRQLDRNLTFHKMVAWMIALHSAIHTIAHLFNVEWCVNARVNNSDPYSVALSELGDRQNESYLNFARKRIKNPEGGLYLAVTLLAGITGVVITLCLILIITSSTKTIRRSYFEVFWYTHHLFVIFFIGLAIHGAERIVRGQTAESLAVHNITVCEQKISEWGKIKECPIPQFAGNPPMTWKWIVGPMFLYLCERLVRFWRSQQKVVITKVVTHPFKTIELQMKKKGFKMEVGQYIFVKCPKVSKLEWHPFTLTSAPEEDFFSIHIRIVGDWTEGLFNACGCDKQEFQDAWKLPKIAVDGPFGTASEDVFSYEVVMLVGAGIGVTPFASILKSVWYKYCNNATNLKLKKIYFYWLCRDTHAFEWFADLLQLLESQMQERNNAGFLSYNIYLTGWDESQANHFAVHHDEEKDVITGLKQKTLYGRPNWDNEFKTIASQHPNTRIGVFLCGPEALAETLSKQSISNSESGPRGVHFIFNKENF

Turning to `COc1ccc(C(O)C2C=CC3C(=O)NC(=O)C3N2Nc2ccccn2)cc1` (stereo not given), the z-score was -0.416 (inactive) in test [1]; 0.539 (inactive) in test [3]; 0.874 (inactive) in test [4]; -0.079 (inactive) in test [5]; 0.778 (inactive) in test [6]; -0.449 in test [7]. Further, the z-score in test [8] is -0.755 (inactive); in [9] it was -2.56 (inactive); in test [10], -1.99; in test [11], -0.483; in test [12], -0.0402; in test [13], -0.454. The z-score was -0.632 in [14]; 0.202 in test [15]; -0.69 in test [16]; -0.0063 (inactive) in test [17]; -0.143 in test [18]; 0.0564 in test [19]. In [20], the z-score was -0.582 (inactive). Also, the composite z-score in test [2] was found to be 0.0622.
With `C=CCC(OC(C)=O)[C@@H]1[C@@H](N(Cc2cccc3ccccc23)C(=O)c2ccc(-c3ccccc3)cc2)c2cc(OCCCO)ccc2N1C(=O)Cc1ccc(OC)cc1` (stereo not given in full), the z-score in [1] is 0.571 (inactive); in [3], 0.177 (inactive); in test [4] it was -0.172 (inactive); in test [5], -1.02 (inactive); in [6], 0.0144 (inactive); in test [7], 0.904. The z-score in [8] was -1.6 (inactive); in [9] it was 0.32 (inactive); in test [10], 0.0661; in test [11] it was 1.29; in [12] it was 1.66; in test [13], 0.68. The z-score in test [14] is -0.169; in test [15], 0.516; in test [16] it was 2.05; in test [17], 0.324 (inactive); in test [18], -0.217; in test [19] it was -0.179. Besides, in test [20], the z-score was 1.54 (inactive). Further, the composite z-score in [2] was -0.277.
Regarding `CC(C)c1ccc(NN2C(C(O)C(c3ccccc3)c3ccccc3)C=CC3C(=O)N(c4ccccc4)C(=O)C32)cc1` (stereo not given), the z-score is -1.98 (inactive) in test [1]; 0.363 (inactive) in test [3]; 1.32 (inactive) in [4]; 0.771 (inactive) in test [5]; 0.948 (inactive) in test [6]; -0.582 in test [7]. Further, the z-score in test [8] is -1 (inactive); in test [9], -4.56 (inactive); in [10], -4.98; in [11], -0.447; in test [12], -0.306; in test [13], -0.0211. For the same compound, the z-score is -0.535 in [14]; -0.967 in test [15]; -0.988 in test [16]; -0.8 (inactive) in [17]; -0.107 in test [18]; 0.798 in test [19]. For the same compound, in [20], the z-score was -2.05 (inactive). The compound further returned a composite z-score in [2] of 0.497.
For the compound `COC(=O)[C@@]1(Cc2ccc(F)cc2)[C@@H]2[C@@H](CC(=O)[C@H]2CC(=O)C(=O)N(C)C)CN1C(=O)c1ccccc1`, the z-score in test [1] is -1.78 (inactive); in test [3], 2.32 (inactive); in test [4], 0.723 (inactive); in [5] it was 0.806 (inactive); in test [6] it was 0.961 (inactive); in [7], -0.761. The z-score was 0.366 (inactive) in [8]; -0.21 (inactive) in test [9]; 0.256 in [10]; -0.294 in test [11]; -1.19 in test [12]; 0.27 in [13]. The z-score in [14] is -0.886; in test [15], -1.73; in test [16], 1.65; in [17], -0.554 (inactive); in test [18], -0.00425; in test [19], -1.92. In addition, in test [20], the z-score was -2 (inactive). Besides, in test [2], the composite z-score worked out at 0.334.
Consider `C=C(COC)/C(=C/C[C@H](OC(=O)c1ccncc1)c1ccc(OCCO)cc1)c1cnc2ccccc2c1`, for which the z-score is -0.469 (inactive) in [1]; 20 (active) in test [3]; 3.18 (inactive) in test [4]; 1.47 (inactive) in test [5]; 0.848 (inactive) in [6]; 0.123 in test [7]. The z-score in test [8] was -0.294 (inactive); in [9], -0.192 (inactive); in [10], -0.608; in test [11], 1.54; in test [12] it was 0.317; in [13], -0.303. In addition, the z-score in [14] was -1.98; in [15] it was 0.0703; in [16] it was -0.232; in [17], -0.472 (inactive); in test [18], 0.147; in test [19] it was -0.799. Besides, the z-score in test [20] is 0.67 (inactive). Further, the composite z-score in test [2] is 0.062.
`COc1ccc([Si](C)(C)[C@@H]2[C@@H](CC(=O)N3Cc4ccccc4C[C@H]3CO)O[C@]3(C(=O)N(C)c4c(Br)cc(C)cc43)[C@H]2C)cc1`: the z-score was 0.0945 (inactive) in test [1]; 9.71 (active) in test [3]; 2.3 (inactive) in test [4]; 0.392 (inactive) in test [5]; 1.9 (inactive) in [6]; 2.09 in test [7]. The z-score in [8] was 0.0136 (inactive); in [9], 0.0254 (inactive); in test [10] it was -0.0526; in test [11], -0.721; in [12] it was 0.181; in test [13], -3.73. The z-score in [14] was -2.66; in [15] it was -4.35; in [16] it was 0.634; in test [17] it was 0.596 (inactive); in [18], -0.976; in test [19] it was -2.23. In test [20], the z-score was -1.18 (inactive). The compound further returned a composite z-score in test [2] of 0.297.
As for `C=CCC(OC(C)=O)[C@@H]1[C@@H](N(Cc2ccc(-c3ccccc3)cc2)C(=O)Cc2ccc(F)cc2)c2cc(OCCCO)ccc2N1C(=O)c1ccc(-c2ccccc2)cc1` (stereo not given in full), the z-score in test [1] is 2.08 (inactive); in test [3] it was 0.66 (inactive); in test [4] it was -0.221 (inactive); in test [5], -0.567 (inactive); in test [6], -0.154 (inactive); in test [7], 1.26. Also, the z-score is -1.49 (inactive) in test [8]; 0.414 (inactive) in test [9]; 0.263 in test [10]; -0.861 in test [11]; 0.779 in test [12]; 1.87 in test [13]. Besides, the z-score in [14] is 0.784; in [15], 1.16; in [16], 3.77; in test [17] it was 1.54 (inactive); in [18] it was -0.714; in test [19], -0.725. Moreover, the z-score in test [20] was 1.67 (inactive). Also, the composite z-score in [2] is -0.0193.
Turning to `O=C1O[C@H](c2ccccc2)[C@H](c2ccccc2)N2[C@H]1[C@@H](C(=O)N1CCN(c3ncccn3)CC1)[C@]1(C(=O)Nc3ccc(C#CC4=CCCCC4)cc31)[C@H]2c1ccc(O)cc1`, the z-score is 0.635 (inactive) in test [1]; 0.706 (inactive) in test [3]; 0.574 (inactive) in test [4]; -0.313 (inactive) in test [5]; 1.01 (inactive) in [6]; 0.538 in [7]. Moreover, the z-score was 0.852 (inactive) in test [8]; 0.537 (inactive) in [9]; 0.837 in test [10]; 0.645 in test [11]; 0.301 in test [12]; 0.469 in [13]. The z-score in test [14] is -0.36; in test [15] it was -1.91; in test [16] it was -1.49; in [17], 1.44 (inactive); in test [18], -0.745; in test [19], -0.75. In addition, the z-score in test [20] is -0.526 (inactive). Also, in test [2], the composite z-score turned out to be 0.396.
